The full list was thinned out, with hits kept by preference.
Sa growth 42C – S. aureus growth inhibition at 42 and 30 °C, primary screen, LtaS inhibitor project, RN4220, two temperatures | AID 720641, 2013 | OD600, 20 h, 42 °C; hits give low values | relative growth, % (no concentration beside the values) | 170,000 compounds, 0.53% hits;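 active = relative growth at most 50% at the other temperature and 20+ points below 30 °C, or under 10% at both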
S aureus helic – inhibitors of S. aureus replicative helicase, primary screen, biochemical, fluorescence unwinding readout | 120,000 compounds, 0.05% hits | AID 485395, 2010 | inhibition, % (test concentration not listed) | purified S. aureus helicase, fluorescence unwinding assay | replicative DNA helicase (DnaC/DnaB), Staphylococcus aureus; in the data active = inhibition above about 25%, passing the limit was not always enough;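 also: 0% = mean of negative control wells and 100% = mean of positive control wells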
An asterisk follows results filed as active; . = not tested or not shown; ! = a repeat was not active.

SMILES	Sa growth 42C	S aureus helic
O=C(Nc1ccc2ccccc2c1)C1CCC1	92	-2
CCCCCOc1ccc(C(=O)/C=C/C(=O)O)cc1	39	-10
Cc1noc(C)c1C(=O)N=c1sc2ccccc2n1C	15	0
CCc1ccccc1NC(=O)NC1CCCC1	107	4
CCN1C=C/C(=C\c2cc[n+](CC)c3ccccc23)c2ccccc21	5.5*	82*
CC(C)OC(=O)C(N)c1ccccc1 (stereo not drawn)	95	18
COc1cccc(OCc2nnc(SCc3ccccc3)n2C)c1	3.8*	17
O=C(Oc1cccc2cccnc12)c1cc(C(F)(F)F)cc(C(F)(F)F)c1	1.3*	.
CCCCS(=O)(=O)c1oc(-c2ccc(F)cc2)nc1S(=O)(=O)c1ccccc1	1.6*	.
N#C/C(=C/c1ccc(-c2cc(C(=O)O)ccc2Cl)o1)C(=O)NCCc1c[nH]c2ccccc12	9.7*	20
Cc1cc2occ(CC(N)=O)c2cc1Cl	108	4
CC(C)(O)C1Cc2cc(/C=C/C(=O)O)c(O)cc2O1 (stereo not drawn)	65	6
N#CCCn1cc(C(=O)CSc2ccccn2)c2ccccc21	84	-13
N#C/C(=C\c1ccc(-c2cc(C(F)(F)F)ccc2Cl)o1)C(=O)O	96	-5
CC1Cc2ccccc2N1C(=O)Nc1ccc2c(c1)OCO2 (stereo not drawn)	103	14
N#C/C(=N\Nc1cc(C(=O)O)cc(C(=O)O)c1)C(=O)c1ccccc1	94	-3
Cc1nn(-c2nc3ccccc3[nH]2)c(N)c1-c1ccccc1	85	-13
S=c1[nH]c2c(Cl)cc(Cl)cc2o1	3.3*	-4
CCc1ccc[n+](OC(=O)N(CC)CC)c1	0.1*	15
O=C(Nc1nnc(C2CC2)o1)c1ccc(S(=O)(=O)N2CCCCC2)cc1	12	5
Cc1noc(C)c1CCNC(=O)c1[nH]nc2c1CCc1ccccc1-2	94	11
O=C(CCCc1c[nH]c2ccccc12)Nc1nnc(-c2ccc(Cl)cc2)o1	88	-5
CC1CCC(C(C)C)C(NC(=S)Nc2cccc(F)c2)C1 (stereo not drawn)	-0.8*	.
CNC(=O)COc1coc(CN2c3ccccc3CC2C)cc1=O (stereo not drawn)	113	10
Cc1ccc(Nc2cc(C)nc(-n3nc(C)cc3C)n2)cc1	0.2*	.
SMILES	Sa growth 42C	S aureus helic
Cc1csc2nc(CSc3nnc(-c4ccccc4Cl)n3C3CCCC3)cc(=O)n12	94	7
C/C(N)=C(/C#N)C(=O)CSc1n[nH]c(N)n1	74	-12
C[C@@H](O)[C@H]1C(=O)N2C(C(=O)O)=C(S[C@@H]3CN[C@H](C(=O)N(C)C)C3)[C@H](C)[C@H]12	-0.5*	.
COc1ccc(CCNc2ncnc3sccc23)cc1	96	10
COC(=O)c1ccc2[nH]c3c(c2c1)CCCC3	83	10
CCS(=O)(=O)C1=NN2C(=N)/C(=C\c3ccc(-c4ccccc4)o3)C(=O)N=C2S1	44*	-54
O=c1[nH]c(=O)n([C@H]2C[C@H](O)[C@@H](CO)O2)cc1F	-0.6*	.
CC(C)(O/N=C(\C(=O)N[C@@H]1C(=O)N2C(C(=O)[O-])=C(C[n+]3ccccc3)CS[C@H]12)c1csc(N)n1)C(=O)O	77	.
CC(=O)Nc1ccc(-c2nc3ccccc3c(=O)[nH]2)cc1	89	.
O=C(CSc1ccnc(=O)[nH]1)NCc1ccccc1	97	5
CO[C@H]1/C=C/O[C@@]2(C)Oc3c(C)c(O)c4c(O)c(c(C=NN5CCN(C)CC5)c(O)c4c3C2=O)NC(=O)/C(C)=C\C=C\C(C)[C@H](O)[C@@H](C)[C@@H](O)[C@@H](C)[C@@H](OC(C)=O)[C@@H]1C (stereo partly drawn)	1.3*	.
CN[C@@H]1[C@@H](O[C@H]2O[C@H](CO)[C@@H](N)[C@H](O)[C@H]2O)O[C@H]2C[C@@H](N)[C@H](O[C@H]3[C@H](O)[C@@H](O)[C@H](N)C[C@@H]3N)O[C@@H]2[C@@H]1O	99	.
O=C(Nc1cccc(F)c1)NC1CCCC1	84	6
O=C(OC[C@@H]1CCCN2CCCCC12)c1ccccc1 (stereo partly drawn)	93	9
Cn1c(C(C#N)/C(=N\S(=O)(=O)c2ccccc2)c2ccccc2)nc2ccccc21 (stereo not drawn)	78	8
CCOc1ccccc1NC(=O)c1cc2c(CO)cnc(C)c2oc1=O	102	.
CC(=O)N1CCN(c2ccc(OCC3CO[C@](Cn4ccnc4)(c4ccc(Cl)cc4Cl)O3)cc2)CC1 (stereo partly drawn)	2.6*	.
CC(C)N1CCc2c(sc(NC(=O)C3=COCCO3)c2C(N)=O)C1	88	42*
CN(C)c1ccc2nc3ccc(=[N+](C)C)cc-3sc2c1	52	.
Oc1nc2c(Cl)c(Cl)c(Cl)cc2o1	-1.2*	30
Cc1cc(O)c(Cc2cc(Cl)c3cccnc3c2O)c(=O)o1	4.0*	17

Compound activity as filed in PubChem BioAssay.
